Bioassay records: PubChem, National Center for Advancing Translational Sciences (NCATS)
ATXN viability = reduces viability in counter-screen for ATXN expression inhibitors. AID 651635. Potency, µM (doses to about 56.7 µM), hits mostly cytotoxic. S2 cells (HEK-293 line with an ATXN2-luciferase reporter) viability, CellTiter-Fluor protease fluorescence, 24 h. hit rate 0.49% among 400,000; further: nearly all actives have a fitted effect of over 40% in size
ATXN2 expr inh = inhibitors of ATXN2 expression | HEK-293 ATXN2-luciferase reporter, luminescence, 24 h | Potency, µM (doses to about 57 µM), usual class: inhibitors | hit rate 0.72% among 360,000; further: nearly all actives have a fitted effect of over 55% in size
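qHTS (up to 57 uM final) was run with 24 h compound exposure of reporter cells at 37 °C. Each well was multiplexed: SteadyGlo luminescence measured ATXN2-luciferase expression after a fluorogenic Gly-Phe-AFC viability readout (25 uM final).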
Gal4-VP16 FLuc = Gal4-VP16 reporter inhibition counter-screen; Drosophila S2 Gal4-VP16 UAS-luciferase, luminescence, 20 h; Potency, µM (highest dose often 53.6 µM), actives largely listed as inhibitors; hit rate 3.5% among 310,000; AID 2546;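 further: Gal4-VP16 expression switched on by copper sulfate through the metallothionein promoter; nearly all actives have a fitted effect of over 50% in size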
TGFb SMAD3 inh = TGF-b pathway inhibition. HepG2 CAGA-GFP TGF-b/SMAD3 reporter, GFP fluorescence, 18 h; TGF-beta stimulated, 500 pg/mL final. hit rate 1.2% among 410,000. Potency, µM (doses to about 46.1 µM), actives largely listed as inhibitors. AID 588855; further: nearly all actives have a fitted effect of over 65% in size
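Read-out: total well GFP (ex488/em500-530) summed from mean per-cell fluorescence. Cells: HEPG2 CAGA-GFP, 1% FBS DMEM, 18 h at 37 degrees C with 500 pg/mL final TGF-beta. Unstimulated wells served as the full-inhibition control; stimulated DMSO wells = 0%.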
HepG2 tox = HepG2 cytotoxicity, counter-screen for TGF-b inhibitors. HepG2 CAGA-GFP viability, ATP luminescence, 18 h. Potency, µM (series often up to 46.1 µM), usual class: cytotoxic. hit rate 0.76% among 410,000. AID 588856
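HepG2 CAGA-GFP cells (1000/well, DMEM with 1% FBS) received compound, then TGF-beta at 500 pg/mL final, and were incubated 18 hours at 37 degrees C. Viability was read by CellTiter-Glo luminescence. Media-only wells were set as complete cell-killing and DMSO as no toxicity.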
RORgamma inh = inhibitors of mouse ROR gamma transcriptional activity. P51450. Drosophila S2 Gal4-RORgamma UAS-luciferase reporter, 20 h. Potency, µM (titrated, usually from 53.6 µM), actives largely listed as inhibitors. hit rate 5.4% among 310,000. AID 2551; further: nearly all actives have a fitted effect of over 60% in size
Target sequence (P51450 whole entry, looked up, the tested form may be a part): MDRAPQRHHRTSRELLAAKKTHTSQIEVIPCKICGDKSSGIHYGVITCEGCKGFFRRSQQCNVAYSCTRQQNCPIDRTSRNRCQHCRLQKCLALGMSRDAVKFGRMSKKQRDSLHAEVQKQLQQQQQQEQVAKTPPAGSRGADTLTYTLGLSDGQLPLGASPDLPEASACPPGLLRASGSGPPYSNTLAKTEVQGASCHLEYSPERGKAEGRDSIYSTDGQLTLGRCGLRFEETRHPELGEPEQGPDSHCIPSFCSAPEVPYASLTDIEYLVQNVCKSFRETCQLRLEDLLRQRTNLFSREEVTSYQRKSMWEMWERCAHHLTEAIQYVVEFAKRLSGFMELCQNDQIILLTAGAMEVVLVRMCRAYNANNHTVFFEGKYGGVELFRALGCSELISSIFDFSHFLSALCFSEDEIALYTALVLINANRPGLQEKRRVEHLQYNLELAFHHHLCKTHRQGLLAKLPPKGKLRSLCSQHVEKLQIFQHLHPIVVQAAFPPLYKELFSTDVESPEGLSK
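Luminescence from a UAS-regulated Photinus luciferase reporter in stably transfected Drosophila Schneider cells is measured; decreased signal marks ROR gamma inhibition. Fusion expression is induced by 700 uM copper sulfate for 20 hr.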
Of the large screens only hits and unclear results are named; the others gave an inactive call. In the library only some 6.1% were active in any assay of this set; here they are far more common. The call rests on the fitted dose curve; in most records, active means well fitted curve in the direction sought with a large enough effect; inconclusive means small, poorly fitted or top-dose-only effect, or another doubt; inactive means no such curve, though single readings can be large; an effect the other way counts as inactive or inconclusive.

CC(=O)c1sc(Nc2nc3cc4c(cc3s2)OCO4)nc1C	RORgamma inh 5.01µM (no result: ATXN viability)
C/C(=N\NC(=O)c1cccc([N+](=O)[O-])c1)c1cccs1	Gal4-VP16 FLuc 6.3µM, RORgamma inh 4µM
COc1ccccc1OCCn1c(=S)[nH]c2ccccc21	Gal4-VP16 FLuc 10µM, RORgamma inh 10µM
Cc1nc2cnc(N3CCN(C)CC3)nc2n(C2CC2)c1=O	none (no result: ATXN viability, ATXN2 expr inh, TGFb SMAD3 inh, HepG2 tox)
CCn1ncc([C@@H]2C[C@H]3CN(Cc4cccc(Cl)c4)C(=O)[C@]34CCCN24)c1C	none
Cc1cc(NC(=O)C2CCCC2)n(-c2nc3ccccc3[nH]2)n1	Gal4-VP16 FLuc 1.4µM, RORgamma inh 0.63µM
COc1c(O)ccc(/C=N\NC(=O)c2ccc3c(c2)OCO3)c1[N+](=O)[O-]	Gal4-VP16 FLuc inconclusive, RORgamma inh 10µM (no result: ATXN2 expr inh)
CC1=NN(C(=S)Nc2ccccc2)C(c2ccccc2)C1 (stereo not given)	Gal4-VP16 FLuc inconclusive, RORgamma inh 12.6µM
Cc1cc(NC(=O)c2cccs2)n(-c2nc3ccccc3[nH]2)n1	TGFb SMAD3 inh inconclusive
Cc1cc(C(=O)N/N=C/c2cccc([N+](=O)[O-])c2O)n[nH]1	ATXN viability inconclusive, Gal4-VP16 FLuc inconclusive, RORgamma inh 13µM (no result: ATXN2 expr inh)
Cc1cc(C(=O)N/N=C/c2cc(N=Nc3ccccc3)ccc2O)n[nH]1	ATXN2 expr inh inconclusive, Gal4-VP16 FLuc 11µM, TGFb SMAD3 inh inconclusive, RORgamma inh 10µM
O=C(N/N=C1/CCCc2ccccc21)c1cc([N+](=O)[O-])cc([N+](=O)[O-])c1	RORgamma inh 11.2µM (no result: ATXN viability, ATXN2 expr inh, TGFb SMAD3 inh, HepG2 tox)
O=C(CC1S/C(=N/N=C/c2ccco2)NC1=O)Nc1cccc(Cl)c1Cl (stereo not given)	Gal4-VP16 FLuc inconclusive, RORgamma inh 20µM
COc1ccc(NC(=O)CCS(=O)(=O)c2cc3c(cc2C)NC(=O)CO3)cc1Cl	ATXN viability inconclusive (no result: Gal4-VP16 FLuc, RORgamma inh)
CCCC(=O)N/C(N)=N/c1nc(C)c2cc(C)ccc2n1	ATXN viability inconclusive
Cc1cnc(-n2ncc(C(=O)NCCc3cccnc3)c2C)nc1-c1cccs1	none (no result: ATXN2 expr inh, Gal4-VP16 FLuc, TGFb SMAD3 inh, HepG2 tox, RORgamma inh)
O=C(NC1CC(=O)N(c2ccc(F)cc2)C1)c1ccc(S(=O)(=O)N2CCCCC2)cc1 (stereo not given)	none (no result: ATXN viability, ATXN2 expr inh, Gal4-VP16 FLuc, RORgamma inh)
COc1cc(OC)cc(C(=O)N/N=C/c2ccc(OC)c(COc3ccc(F)cc3)c2)c1	ATXN viability inconclusive, Gal4-VP16 FLuc inconclusive, TGFb SMAD3 inh inconclusive, RORgamma inh 3.98µM
O=C(NCc1ccc(F)cc1Cl)c1ccc(CSCc2ccccc2Cl)o1	TGFb SMAD3 inh 13µM (no result: ATXN viability, ATXN2 expr inh, Gal4-VP16 FLuc, RORgamma inh)
O=C(Nc1ccccc1)c1cc([N+](=O)[O-])ccc1Cl	none
Nc1cccc2c1C(=O)N(C(=O)c1ccco1)C2=O	none (no result: ATXN viability)
O=C(Nc1ccc(F)cc1)C1C(c2ccccc2)C1(Cl)Cl (stereo not given)	ATXN viability inconclusive, ATXN2 expr inh inconclusive, TGFb SMAD3 inh 15.8µM
Cc1ccc(OCCSc2nc3ccccc3n2CC(=O)NC(C)C)cc1	none (no result: Gal4-VP16 FLuc, RORgamma inh)
C=C[C@]1(C)C=C2C(=O)[C@@]3(O)OC(=O)[C@@]4(CCCC(C)(C)[C@H]34)[C@@]2(O)CC1	ATXN viability 1.78µM, ATXN2 expr inh 1.58µM, TGFb SMAD3 inh inconclusive, HepG2 tox 5.62µM (no result: Gal4-VP16 FLuc, RORgamma inh)
COC(=O)[C@@]1(Cc2ccccc2-c2ccco2)C=C[C@H](C)[C@@H](c2ccccc2)N1C(=O)C(F)(F)F	RORgamma inh inconclusive (no result: ATXN viability, ATXN2 expr inh, TGFb SMAD3 inh, HepG2 tox)
CCN(CC)CCNC1=NCCn2c1cc1cc(OC)ccc12	ATXN2 expr inh inconclusive
CCOc1ccccc1NCc1nnc2n1CCCCC2	none (no result: Gal4-VP16 FLuc, RORgamma inh)
COc1cc(OC)c(NC(=O)c2csc3c2CCC(C)C3)cc1Cl (stereo not given)	none (no result: ATXN viability, ATXN2 expr inh, Gal4-VP16 FLuc, RORgamma inh)
Cc1cccc(/N=C/c2c(O)ccc3oc4c(c23)CCCC4)n1	TGFb SMAD3 inh 16µM
C/C(=N\NC(=O)c1ccc(OC2CCCC2)cc1)c1ccc(O)cc1	ATXN2 expr inh inconclusive, Gal4-VP16 FLuc inconclusive, RORgamma inh 14µM
Cc1cc(C(=O)N/N=C/c2cc([N+](=O)[O-])ccc2O)c2ccccc2n1	ATXN viability inconclusive, ATXN2 expr inh inconclusive, Gal4-VP16 FLuc 4.5µM, TGFb SMAD3 inh inconclusive, RORgamma inh 2.8µM
